{
  "source": "PubChem BioAssay (Tox21)",
  "note": "Unmarked numbers belong to inactive results. Calls of active or inactive are those of the source. Calls come from the whole dose curve; as a rule, active = well fitted curve in the direction sought with a large enough effect in the repeat runs; inconclusive = weak or mixed curves; inactive = flat fitted curve, though single readings scatter. % is set by controls: 0 for no effect and ±100 for the full control effect.",
  "data": [
    {"test": "qHTS assay to test for compound auto fluorescence at 535 nm (green) in HepG2 cells (AID 720675)", "settings": "green autofluorescence 485/535 nm, 1 h; series mostly up to 91.3 µM; fluorescence, % of fluorescein control: at the top concentration", "from_the_text": "National Center for Advancing Translational Sciences [NCATS]\nNIH Chemical Genomics Center [NCGC]\nU.S. Environmental Protection Agency [EPA]\nNational Institutes of Environmental Health Sciences [NIEHS]\nNational Toxicology Program [NTP]\nU.S. Food and Drug Administration [FDA]\nCompound auto fluorescence often interferes with screening of the compound library against various biological targets and signaling pathways. Some of these compounds may have fluorophoric properties. Such properties may interfere with the assay outputs resulting in false positives and/or negatives. To decrease such complications and ensure the compound activities are relevant in terms of biological response, the Tox21 10K compound library was screened for auto fluorescence.\nFrom the fluorophores used as reporter signals in our screening assays, the auto fluorescence equivalencies of compounds against three fluorophores have been evaluated: Triamterene, Fluorescein and Rose Bengal sodium for blue, green and red fluorescence, respectively. The fluorescence intensities were measured using Excitation/Emission wavelengths at 405/460nm, 485/535nm and 540/590nm for blue, green and red labels, respectively. This assay includes the green fluorescence data.\nTox21 Assay Protocol Summary:\n2,000 HepG2 cells in 5 uL of culture medium (MEM containing 10% FBS) per well were dispensed into black wall/clear bottom 1536-well plates using a Multidrop Combi Dispenser (ThermoFisher Scientific, Waltham, MA). The assay plates were incubated overnight at 37 C to allow cell attachment to the well bottom, followed by the transfer of 23 nL compound or DMSO vehicle by a pintool work station (Kalypsys , San Diego, CA). After the assay plates were incubated for 1 hr at 37 C and 5% CO2, fluorescence intensities in the assay plates were measured by an Envision (PerkinElmer, Shelton, CT) plate reader using three labels for measuring blue, green and red fluorescence at […] 460, 535 and 590 nm respectively.", "values": [
      {"smiles": "O=[N+]([O-])c1ccc2ccc3cccc4ccc1c2c34", "fluorescence, % of fluorescein control": "0.159%"},
      {"smiles": "CC1CCC(C(C)C)C(OC(=O)c2ccccc2N)C1", "note": "(stereo not given)", "outcome": "inactive"},
      {"smiles": "CCCCCCCCCCCCCCCCCCn1cc[n+](C)c1", "fluorescence, % of fluorescein control": "0.05%"},
      {"smiles": "CCCCCCCCCCCCCCC(Br)C(=O)O", "note": "(stereo not given)", "fluorescence, % of fluorescein control": "0.0197%"},
      {"smiles": "CC(C)CC(C)Nc1ccc(Nc2ccccc2)cc1", "note": "(stereo not given)", "fluorescence, % of fluorescein control": "0.176%"},
      {"smiles": "O=[N+]([O-])c1c2ccccc2cc2ccccc12", "fluorescence, % of fluorescein control": "0.155%"},
      {"smiles": "Nc1ccccc1C(=O)OC/C=C/c1ccccc1", "fluorescence, % of fluorescein control": "0.0354%"},
      {"smiles": "CN(C)[C@@H]1C(=O)C(C(N)=O)=C(O)[C@@]2(O)C(=O)C3=C(O)c4c(O)ccc(Cl)c4[C@@](C)(O)[C@H]3C[C@@H]12", "outcome": "inactive"},
      {"smiles": "BrCBr", "fluorescence, % of fluorescein control": "0.0256% [at 95.7 µM]"},
      {"smiles": "CCCCCCCCc1ccc(O)cc1", "fluorescence, % of fluorescein control": "-0.19%"},
      {"smiles": "C[C@@H]1O[C@@H](O[C@@H]2C=C3CC[C@@H]4[C@H](CC[C@]5(C)[C@@H](c6ccc(=O)oc6)CC[C@]45O)[C@@]3(C)CC2)[C@H](O)[C@H](O)[C@H]1O", "fluorescence, % of fluorescein control": "-0.0054% [at 18.6 µM]"},
      {"smiles": "ClC1=C(Cl)C2(Cl)C3C(Cl)C(Cl)CC3C1(Cl)C2(Cl)Cl", "note": "(stereo not given)", "outcome": "inactive"},
      {"smiles": "CCc1nn(C)c(C(=O)NCc2ccc(C(C)(C)C)cc2)c1Cl", "fluorescence, % of fluorescein control": "0.0198%"},
      {"smiles": "Cn1cc(C2=C(c3cn(C4CCN(Cc5ccccn5)CC4)c4ccccc34)C(=O)NC2=O)c2ccccc21", "fluorescence, % of fluorescein control": "0.33% [at 46 µM]"},
      {"smiles": "O=[N+]([O-])c1cc(C(F)(F)F)c(Cl)c([N+](=O)[O-])c1Cl", "fluorescence, % of fluorescein control": "-0.0107%"},
      {"smiles": "CC(C)Oc1cccc(NC(=O)c2ccccc2C(F)(F)F)c1", "fluorescence, % of fluorescein control": "0.115%"},
      {"smiles": "ClCc1ccc(Cl)cc1Cl", "fluorescence, % of fluorescein control": "0.123%"},
      {"smiles": "CCCOCC(=Nc1ccc(Cl)cc1C(F)(F)F)n1ccnc1", "fluorescence, % of fluorescein control": "0.0104%"},
      {"smiles": "CC(C)(C)c1ccc(CSc2cnn(C(C)(C)C)c(=O)c2Cl)cc1", "fluorescence, % of fluorescein control": "0.138%"},
      {"smiles": "O=C/C(Cl)=C(/Cl)C(=O)O", "outcome": "inactive"},
      {"smiles": "C[C@]12Cc3nonc3C[C@@H]1CC[C@@H]1[C@@H]2CC[C@@]2(C)[C@H]1CC[C@]2(C)O", "fluorescence, % of fluorescein control": "0.0048% [at 46 µM]"},
      {"smiles": "CC(C)CC(C)N", "note": "(stereo not given)", "fluorescence, % of fluorescein control": "0.0326%"},
      {"smiles": "Fc1ccc(Oc2ccnc3cc(Cl)cc(Cl)c23)cc1", "fluorescence, % of fluorescein control": "0.0841%"},
      {"smiles": "N#CSCSC#N", "outcome": "inactive"},
      {"smiles": "Cc1cc(C(F)(C(F)(F)F)C(F)(F)F)ccc1NC(=O)c1cccc(I)c1C(=O)NC(C)(C)CS(C)(=O)=O", "fluorescence, % of fluorescein control": "-0.0364%"},
      {"smiles": "CC(=O)c1cc(C(C)(C)C)cc2c1CCC2(C)C", "fluorescence, % of fluorescein control": "-0.0686%"},
      {"smiles": "CNC(C)Cc1ccc2c(c1)OCO2", "note": "(stereo not given)", "fluorescence, % of fluorescein control": "-0.0061% [at 95.7 µM]"},
      {"smiles": "CN(C)C(=S)[S-].CN(C)C(=S)[S-].[Cu+2]", "fluorescence, % of fluorescein control": "-0.0148% [at 18.6 µM]"},
      {"smiles": "CCCCCCCCCCCCCC[P+](CCCCCC)(CCCCCC)CCCCCC", "note": "(tested in a mixture with another compound)", "fluorescence, % of fluorescein control": "-0.0302%"},
      {"smiles": "Clc1ccc(C(Cl)(Cl)Cl)c(Cl)c1", "fluorescence, % of fluorescein control": "-0.0135%"},
      {"smiles": "CCCCCCCCCBr", "fluorescence, % of fluorescein control": "-0.0367%"},
      {"smiles": "CC(=O)[O-].CC(=O)[O-].O.O.[Cd+2]", "fluorescence, % of fluorescein control": "0.0213%"},
      {"smiles": "CC(C)OC(=S)S", "fluorescence, % of fluorescein control": "-0.0632%"},
      {"smiles": "[Cd+2].[Cl-].[Cl-]", "outcome": "inactive"},
      {"smiles": "CCOC(=O)CC(=O)CCl", "fluorescence, % of fluorescein control": "0.0202%"},
      {"smiles": "CC[C@H]1C[C@@H]2C[C@H]3c4[nH]c5ccc(OC)cc5c4CCN(C2)[C@@H]13", "fluorescence, % of fluorescein control": "0.114%"},
      {"smiles": "CC(=O)C(Cl)(Cl)Cl", "fluorescence, % of fluorescein control": "-0.405%"},
      {"smiles": "CC(C)OS(C)(=O)=O", "fluorescence, % of fluorescein control": "0.0421%"},
      {"smiles": "CSCCCN=C=S", "fluorescence, % of fluorescein control": "-0.0378%"},
      {"smiles": "Nc1ccccc1C(=O)Oc1ccc2ccccc2c1", "fluorescence, % of fluorescein control": "-0.0237%"}
    ]}
  ]
}
